# Source: PubChem BioAssay (NCI)
# This is part of a sample that, as a whole, favours compounds with a hit. Of some 83,000 tested, about 20% had one in any assay.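 Single-concentration screen, 48 h exposure, 96-well plates. Endpoint: percent growth. Below 10 = active.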 Unmarked numbers belong to inactive results. Calls of active or inactive are those of the source.
# Legend:
# Assay in all cases: NCI-60 one-dose screen, 48 h (100 = growth as untreated, 0 = no growth, -100 = all killed)
# Conditions in all cases: 10 µM unless noted
# HCT-15 colon = test system: HCT-15 colon
# HT29 colon = test system: HT29 colon
# SNB-75 CNS = test system: SNB-75 CNS
# SNB-19 CNS = test system: SNB-19 CNS
# U251 CNS = test system: U251 CNS
# PC-3 prostate = test system: PC-3 prostate
# SK-MEL-5 melanoma = test system: SK-MEL-5 melanoma
# UACC-62 melanoma = test system: UACC-62 melanoma
# LOX IMVI melanoma = test system: LOX IMVI melanoma
# SK-MEL-28 melanoma = test system: SK-MEL-28 melanoma
SMILES,growth (HCT-15 colon),growth (HT29 colon),growth (SNB-75 CNS),growth (SNB-19 CNS),growth (U251 CNS),growth (PC-3 prostate),growth (SK-MEL-5 melanoma),growth (UACC-62 melanoma),growth (LOX IMVI melanoma),growth (SK-MEL-28 melanoma)
CN(C)CCCC(=O)Nc1ccc(Cn2nnc3c2C(=O)c2nnn(Cc4ccc(NC(=O)CCCN(C)C)cc4)c2C3=O)cc1,94.5%,10.5%,-94.9% (active),82.7%,90.2%,88.1%,50.3%,75.7%,6.92% (active),56.5%
O=C(O)c1ccc(=O)[nH]n1,101%,123%,98.4%,102%,109%,103%,110%,98.2%,96.2%,109%
CCCCNC(=O)NS(=O)(=O)c1ccc(N2N=C(c3cc(C)ccc3C)CC2c2cc(OC)c(OC)c(OC)c2)cc1 (centres undefined),48.6%,72.2%,51.1%,68%,51.3%,36.9%,6.28% (active),49.5%,9.68% (active),18.6%
COc1ccc2nc3cc(Cl)ccc3c(NCCNCC(O)CO)c2c1 (centres undefined),73.4%,6.37% (active),42.1%,35.7%,17.3%,21.4%,35.3%,11%,-55.2% (active),30.8%
CC/C=C\C[C@H](F)C/C=C1/C(=O)C=C[C@@H]1C/C=C\CCCC(=O)O,29.4%,29.5%,81.4%,63.5%,19.2%,55%,15.5%,27.5%,-42.6% (active),46.7%
O=C1c2cc3c(cc2-c2c1c1cc(Cl)c(Cl)cc1c(=O)n2C[C@H](O)CO)OCO3,1.28% (active),-38.8% (active),-31.4% (active),-6.61% (active),-63.4% (active),5.35% (active),-84.8% (active),-66.8% (active),-70.9% (active),0.507% (active)
CC/C=C\C[C@H](O)C/C=C1/C(=O)C=C[C@@H]1C/C=C\CCCC(=O)OC(C)C,-33.5% (active),-49.7% (active),46%,9.75% (active),-89.8% (active),-0.368% (active),-94.7% (active),-41.7% (active),-82.3% (active),-41.3% (active)
C[C@]12C[C@@H](c3ccoc3)OC(=O)[C@@H]1CC[C@]1(C)[C@@H]2CC[C@@H](O)[C@]1(C)O,85.4%,68.3%,62.3%,76.5%,66.5%,60.5%,76.2%,76.1%,70.5%,94.1%
COc1ccc(CN2C(=O)/C(=C\c3cc(OC)c(OC)c(OC)c3)c3cc(OC)ccc32)cc1,-36.6% (active),-25.3% (active),28.3%,59.8%,-48% (active),28.9%,1.57% (active),-10.4% (active),-71.8% (active),-31.8% (active)
COc1cc(/C=N/N(C)C)ccc1O,105%,93.8%,103%,99%,81.8%,90%,99.5%,90.1%,108%,114%
COc1ccc(C(=O)/C=C/c2c[n+](=O)c3ccc(F)cc3n2[O-])cc1,101%,106%,106%,103%,95.1%,104%,111%,92.1%,94.2%,111%
COc1ccc2nc3cc(Cl)ccc3c(N3CCN(c4nccc(Nc5ccc(Cl)cc5)n4)CC3)c2c1,56.5%,69.7%,51.4%,92%,62.1%,40.3%,86.7%,81.6%,61.9%,81.8%
O=S(=O)(NCCCNc1cc(-c2cn(-c3ccccc3)nc2-c2cccc(O)c2)ccn1)c1ccccc1,9.91% (active),14.8%,51%,77.5%,41.3%,21.5%,15.4%,50.1%,17%,–
C=C1CCC2C3(C)COC(c4ccc(SC)cc4)OC3CCC2(C)C1C/C=C1/C(=O)OCC1O (centres undefined),68.7%,34.4%,73%,109%,60.7%,57.6%,65.3%,66.3%,23.3%,104%
CCC(c1ccc(O)cc1)C(CC)c1ccc(O)c(F)c1 (centres undefined),78.2%,102%,78.7%,125%,89.8%,72.1%,66.4%,59.4%,87.2%,78.9%
C[C@@H]1CCC2=C(CCC[C@]2(C)C(=O)O)[C@@]1(C)CCc1ccoc1,102%,86.9%,95.7%,92.9%,85.4%,87.4%,95.4%,85.3%,98.4%,115%
C=C1CCC2C3(C)COC(c4ccccc4Br)OC3CCC2(C)C1C/C=C1/C(=O)OCC1OC(C)=O (centres undefined),-36.2% (active),-46.2% (active),-25.3% (active),102%,-95.9% (active),-17.1% (active),-57.1% (active),-18.4% (active),-92% (active),-52.9% (active)
CCOC(=O)/C=C/c1ccc(C(=O)OCC)[nH]1,24.3%,15%,70.1%,87.7%,39.9%,83.5%,8.89% (active),51%,52.7%,83.8%
CC(C)[C@H]1COC(=O)N1[C@@H]1C(=O)N([C@@H](CCC(=O)N2CCN(C3CCCC3)CC2)C(=O)N[C@@H]2CCCc3ccccc32)[C@@H]1/C=C/c1cccc(Br)c1,20.9%,-15.3% (active),50%,44.7%,27.5%,29.7%,-82.2% (active),47.3%,-32% (active),32.2%
C[C@@]1(N2C(=O)OC[C@@H]2c2ccccc2)C(=O)N([C@H](CC(=O)N2CCC(N3CCCCC3)CC2)C(=O)NCc2cccc(C(F)(F)F)c2)[C@@H]1/C=C/c1ccccc1,19%,-3.04% (active),66.3%,74.1%,38.4%,52.8%,-93% (active),24.6%,-50.1% (active),-45.2% (active)
CS(=O)(CCCCN=C=S)=NC(=O)c1c(F)c(F)c(F)c(F)c1F (centres undefined),59.4%,90.2%,97.4%,90.4%,89.6%,88.6%,98.7%,88.7%,60.6%,97.6%
CC(C)Oc1nc2c(c(=O)n(C)c(=O)n2C)n1C,106%,96.6%,88%,96.4%,99.7%,90.7%,104%,96.5%,98.9%,105%
CSc1ccc(N=C=C(c2ccccc2)c2ccccc2)cc1,87.3%,87.3%,84.7%,91.7%,86.4%,84.6%,99.6%,83.1%,70.2%,99.2%
COCCCNc1nc(NC(=O)c2ccc(F)cc2C)cc(-c2cccnc2)n1,109%,105%,91.7%,89.9%,87.6%,95.9%,104%,85.7%,112%,107%
COc1ccc2nc3cc(Cl)ccc3c(N3CCN(c4ccnc(N5CCOCC5)n4)CC3)c2c1,8.96% (active),-18.2% (active),66.8%,95.5%,64.2%,67.2%,88.4%,91.9%,-59% (active),35.9%
COc1cc(OC)c(/C=C/S(=O)(=O)Cc2cnc(OC)c(N)c2)c(OC)c1,9.83% (active),0.841% (active),42.1%,31.3%,10.5%,27.8%,-24.8% (active),40.1%,8.96% (active),56.2%
CCOC(=O)C12CCCC1=CC(=O)CC2 (centres undefined),106%,131%,89.1%,99.9%,105%,94.8%,103%,102%,100%,106%
